Assay outcomes as filed in PubChem BioAssay.
SW480 rereplic: induces DNA re-replication in SW480 colon adenocarcinoma cells; 1.8% of 340,000 active; Potency, µM (titrated, usually from 46.1 µM), without a hit: at the highest dose re-replication activation, actives largely listed as activators; SW480 DNA re-replication, Hoechst DNA content imaging, 48 h; further: % of control where 0% means no effect; nearly all actives have a fitted effect of over 55% in size
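Readout is total intensity of Hoechst-stained nuclei, excited at 405 nm and collected at 500-530 nm. Compound treatment lasted 48 hr at 37 C in 5% CO2 before staining.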
HT1080 IDH1KD tx: HT-1080 IDH1 knockdown cell toxicity (counter line); HT-1080 IDH1 knockdown viability, ATP luminescence, 48 h; Potency, µM (highest dose often 46.1 µM), for the others: top-dose activity, negative = toxicity, hits mostly cytotoxic; 2% of 360,000 active; AID 686971;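 further: 0% = DMSO wells and -100% = cell-free medium wells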
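Using the IDH1-knockdown HT-1080 line run in the same batch and compound series as the NT line, viability after 48 h at 37 °C was determined by CellTiter-Glo luminescence and expressed as % activity.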
KB-V1 cytotox: kills drug-selected multidrug resistant KB-V1 cells; AID 1347076; Potency, µM (highest dose often 46.1 µM), actives largely listed as cytotoxic; KB-V1 MDR cells viability, CellTiter-Glo, 72 h; 3.4% of 400,000 active; further: on the % scale 0 is the no-effect control and ±100 the full control effect; nearly all actives have a fitted effect of over 60% in size
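Cytotoxicity toward P-gp-expressing KB-V1 cells was determined as loss of CellTiter-Glo luminescence after 72 h at 37 degrees C. Compounds were tested in quantitative HTS format across a concentration range, with curves fitted to normalized data.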
KB-3-1 cytotox: KB-3-1 parental cell cytotoxicity; KB-3-1 viability, CellTiter-Glo ATP luminescence, 72 h; Potency, µM (series often up to 46.1 µM), hits mostly cytotoxic; 1.4% of 400,000 active; AID 1347075; further: on the % scale 0 is the no-effect control and ±100 the full control effect; nearly all actives have a fitted effect of over 60% in size
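Cytotoxicity in the drug-sensitive parental line KB-3-1 was scored as loss of CellTiter-Glo luminescence following 72 h incubation with compound. Values come from curve fitting of normalized concentration-response data.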
MCF10A rereplic: induces DNA re-replication in MCF 10a normal breast cells; MCF 10A DNA re-replication, Hoechst nuclear intensity, 48 h; Potency, µM (highest dose often 46.1 µM), for the others: top-dose activity, positive = re-replication, most hits filed as activators; 2.9% of 350,000 active; AID 624296; further: % of control where 0% means no effect; nearly all actives have a fitted effect of over 50% in size
HT1080-NT tox: kills 2HG-producing HT-1080-NT fibrosarcoma cells. HT-1080-NT fibrosarcoma viability, CellTiter-Glo ATP luminescence, 48 h. Potency, µM (top dose mostly 46.1 µM), for inactives: top-dose activity, negative = less viability, hits mostly cytotoxic. 1.6% of 360,000 active;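 further: NT is the 2HG producing partner of a matched IDH1 knockdown line; 0% = DMSO-treated cells and -100% = media-only wells without cells; nearly all actives have a fitted effect of over 55% in size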
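A 48-hour cytotoxicity screen used HT-1080-NT cells plated 2 hours before compound delivery. ATP-based CellTiter-Glo luminescence measured viability, normalized to DMSO and no-cell controls.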
An asterisk follows results filed as active; i = inactive; ? = inconclusive; · = not tested or not shown; [ ] = another dose, or the depositor's remark. Most compounds without a hit are left out; they make up all but 7.9% or so of the library. The call rests on the fitted dose curve; in most records, active means well fitted curve in the direction sought with a large enough effect; inconclusive means small, poorly fitted or top-dose-only effect, or another doubt; inactive means no such curve, though single readings can be large; an effect the other way counts as inactive or inconclusive. Potency means the concentration at half of the fitted maximal effect.

SMILES	SW480 rereplic	HT1080 IDH1KD tx	KB-V1 cytotox	KB-3-1 cytotox	MCF10A rereplic	HT1080-NT tox
Cc1ccc(-c2noc(CCC(=O)N3CCN(c4cc(C)ccc4C)CC3)n2)cc1	-8%	2%	i	i	21µM*	5%
CCCCNc1c(-c2ccc(OC)c(SC3CCCCC3)c2)nc2cc(C)ccn12	24%	?	?	?	?	18µM*
O=C1/C(=C\c2ccco2)CCC/C1=C\c1ccco1	?	-5%	i	i	21µM*	9%
CN(CC(=O)Nc1ccc(F)c(F)c1F)C(=O)C1CCC1	-11%	21%	i	i	?	17%
CC(=O)c1c(C)[nH]c(C(=O)Nc2cccc(C(F)(F)F)c2)c1C	9%	?	13µM*	?	4%	?
Cc1cc(NC(=O)CCN2C(=O)C3C4CCC(C4)C3C2=O)c(C)cc1Br (stereo not given)	-2%	-2%	15µM*	i	4%	-5%
CCn1c(=O)c2cc(C(=O)NCc3cc(OC)ccc3OC)sc2c2ccccc21	·	·	i	i	·	·
Cc1cc(-n2c(C)nc3ccccc3c2=O)ccc1NC(=O)C(F)(F)F	·	·	i	i	·	·
CC1(C(=O)Nc2ccc3c(c2)OCCO3)CCN1Cc1csc2ccccc12 (stereo not given)	·	?	i	i	·	-23%
CCCCC[C@H](C)N1C[C@H](COCc2ccccc2)Oc2cc(N3CC[C@H](O)C3)ccc2S1(=O)=O	·	?	i	i	·	?
c1ccc2c(c1)oc1c(NCC3CCCO3)ncnc12 (stereo not given)	-5%	-11%	16µM*	i	-1%	-2%
CCOC(=O)C1CCCN(S(=O)(=O)c2ccc3[nH]c(=O)oc3c2)C1 (stereo not given)	·	·	i	i	·	·
CC(=O)c1sc(Nc2nc3ccc(F)cc3s2)nc1C	9.2µM*	-26%	i	i	?	-4%
COc1ccc(-c2csc(N(CCCN(C)C)C(=O)c3ccc(C)cc3)n2)cc1	-2%	?	i	i	19%	?
COc1ccc(S(=O)(=O)N2CCCc3ccccc32)cc1[N+](=O)[O-]	21µM*	8.2µM*	?	4.1µM*	4.1µM*	8.2µM*
CC(=O)c1cccc(NC(=O)c2ccccc2N(Cc2ccccc2)S(C)(=O)=O)c1	-19%	7%	i	i	2.3µM*	3%
Cc1ccc(S(=O)(=O)Oc2ccc3ccc(O)cc3c2)cc1	-17%	-4%	?	i	1µM*	-7%
COC(=O)c1sc(NC(=O)c2c(C)noc2C)nc1C	-8%	3%	i	i	-32%	0%
Cc1cccc(NC(=S)NNC(=O)c2ccccc2Br)c1	2%	-1%	?	i	7%	1%
Cc1ccc(OCCC(=O)N2CCN(c3ccc(O)cc3)CC2)cc1	7.3µM*	7.3µM*	i	?	?	?
CC(C)CC(=O)N1CCC(N(CCc2ccccc2)Cc2ccccc2)CC1	0%	-1%	i	i	11%	3%
COC(=O)c1c(NC(=O)CCl)sc(C(=O)N2CCOCC2)c1C	?	18µM*	?	?	?	7.3µM*
C(=C\c1ccccc1)/CN1CCN(C(c2nnnn2C2CCCCC2)C2CC2)CC1 (stereo not given)	·	?	18µM*	i	·	?
O=C(Nc1ccc(Cl)c(-c2nc3ccccc3[nH]2)c1)c1cccnc1	3%	?	21µM*	i	1%	?
COc1ccccc1C#Cc1ccc2c(=O)c3ccccc3n(C)c2c1	-4%	25%	i	i	21µM*	25%
SMILES	SW480 rereplic	HT1080 IDH1KD tx	KB-V1 cytotox	KB-3-1 cytotox	MCF10A rereplic	HT1080-NT tox
CC1(C)OC(=O)C2(Cc3cc([N+](=O)[O-])ccc3N3CCCCC32)C(=O)O1 (stereo not given)	·	·	i	i	·	·
COC(=O)c1ccc(NC(=O)c2cccc(N3C(=O)C4C5C=CC(C6CC56)C4C3=O)c2)cc1 (stereo not given)	-2%	-1%	?	?	16µM*	-2%
COc1ccc(S(=O)(=O)N2CCCc3ccccc32)cc1OC	?	?	i	?	10%	-21%
C[C@H](CO)N1C[C@H](C)[C@H](CN(C)S(=O)(=O)c2cccc(C#N)c2)OCc2cnnn2CCCC1=O	·	9%	i	i	·	4%
N#Cc1nc(COc2ccc(-c3ccccc3)cc2)oc1NCCCN1CCOCC1	?	?	i	?	11µM*	?
O=c1[nH]c(CN2CCN(c3ccc([N+](=O)[O-])cc3)CC2)nc2ccsc12	0%	-21%	18µM*	16µM*	-3%	-24%
O=C(NCc1cccc2[nH]ccc12)C1CCC(=O)N(CCc2ccc(Cl)cc2)C1 (stereo not given)	-1%	8%	i	i	-1%	1%
COC(=O)C(NNc1ccc(F)cc1)(NC(=O)c1ccccc1)C(F)(F)F (stereo not given)	-6%	-18%	18µM*	i	0%	-10%
COC(=O)c1cc(C(=O)c2c(C)cc3ccccn23)cc([N+](=O)[O-])c1	?	?	i	?	?	16µM*
Cc1ccc(Nc2nc(-c3ccc(S(=O)(=O)N4CCOCC4)cc3)cs2)cc1Cl	9%	16µM*	?	i	?	23µM*
CCCCC[C@H](O)/C=C/C1C(=O)C=C[C@H]1C/C=C\CCCC(=O)OC (stereo not given in full)	23%[9.22 µM]	?	i	i	18µM*	?
CCOC(=O)c1ccc(-c2ccc3c(=O)c4ccccc4n(C)c3c2)cc1F	-88%	18%	?	i	5%	7%
CCOC(=O)c1c(C)[nH]c(C)c1S(=O)(=O)NCc1ccc(OCC)cc1	5%	7%	i	i	15%	6%
Cc1nn(CC(=O)NNC(=S)NCC2CCCO2)c(C)c1Br (stereo not given)	3%	7%	i	i	7%	10%
CCCCN(CCCC)C(=O)CSc1nnc2n(C)c(=O)c3c4c(sc3n12)CCCC4	1%	-5%	23µM*	?	-10%	-5%
CCOC(=O)C1=C(C)NC(C)=C(C(=O)OCC)C1c1ccc(OC)c(OC)c1	·	-13%	i	i	·	-4%
Cc1cccc(C2=NN(c3ccccc3)[C@H](CO)[C@H]2c2ccc(F)cc2)c1	5.2µM*	?	i	i	?	?
COc1ccccc1NC(=O)Cn1c(=O)n(Cc2ccccc2)c(=O)c2ccccc21	·	·	i	i	·	·
CCOC(=O)c1ccc(N=c2sc(C(=O)OC)cc(=O)n2-c2ccc(C(=O)OCC)cc2)cc1	?	?	?	?	?	16µM*
